# Assay results from PMC7862700, “An all-to-all approach to the identification of sequence-specific readers for epigenetic DNA modifications on cytosine”.
# Experiments:
# Assay in all cases: DAPPL (digital affinity profiling via proximity ligation, sequencing); 10 mM Tris-HCl pH 7.5, 50 mM NaCl, 1 mM DTT, 4% glycerol, room temperature, 30 min; GST-TFs on glutathione beads, 16-mer random dsDNA library, 0.1% formaldehyde crosslink after washing; high values mean tight binding
# Conditions in all cases: protein: recombinant; tags: N-terminal GST; dsDNA, one strand shown
# [1] = biological target: T1, FLI1 (Homo sapiens, UniProt Q01543 1-452)
# T1 sequence: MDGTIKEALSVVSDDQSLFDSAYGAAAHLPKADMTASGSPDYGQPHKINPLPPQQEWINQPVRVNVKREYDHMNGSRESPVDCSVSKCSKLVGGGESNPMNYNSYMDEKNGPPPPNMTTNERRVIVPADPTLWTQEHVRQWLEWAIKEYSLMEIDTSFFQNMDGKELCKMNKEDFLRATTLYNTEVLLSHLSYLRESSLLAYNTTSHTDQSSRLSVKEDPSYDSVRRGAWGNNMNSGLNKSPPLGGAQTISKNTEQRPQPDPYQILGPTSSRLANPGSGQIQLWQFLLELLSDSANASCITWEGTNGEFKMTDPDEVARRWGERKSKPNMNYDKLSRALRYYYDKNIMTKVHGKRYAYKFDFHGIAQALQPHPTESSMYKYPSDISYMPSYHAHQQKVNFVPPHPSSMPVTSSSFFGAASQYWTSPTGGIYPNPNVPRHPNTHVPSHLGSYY
# In short: (§1)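 Binding signal is defined as a hexamer's read frequency for one factor over its frequency for the tag-only sample. To obtain reads, GST-fused human transcription factors were expressed in yeast, captured on glutathione beads, barcoded with DNA and pooled with that sample. Pools met 200 nmole of a 16-mer random double-stranded DNA library in Tris/NaCl/DTT/glycerol buffer for 30 min at room temperature before washing, 0.1% formaldehyde crosslinking, proximity ligation (BsaI/T4 ligase, 1 h, 37 °C), PCR and Illumina NextSeq500 sequencing.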
# [2] = biological target: T2, ELK1 (Homo sapiens, UniProt P19419 1-428)
# T2 sequence: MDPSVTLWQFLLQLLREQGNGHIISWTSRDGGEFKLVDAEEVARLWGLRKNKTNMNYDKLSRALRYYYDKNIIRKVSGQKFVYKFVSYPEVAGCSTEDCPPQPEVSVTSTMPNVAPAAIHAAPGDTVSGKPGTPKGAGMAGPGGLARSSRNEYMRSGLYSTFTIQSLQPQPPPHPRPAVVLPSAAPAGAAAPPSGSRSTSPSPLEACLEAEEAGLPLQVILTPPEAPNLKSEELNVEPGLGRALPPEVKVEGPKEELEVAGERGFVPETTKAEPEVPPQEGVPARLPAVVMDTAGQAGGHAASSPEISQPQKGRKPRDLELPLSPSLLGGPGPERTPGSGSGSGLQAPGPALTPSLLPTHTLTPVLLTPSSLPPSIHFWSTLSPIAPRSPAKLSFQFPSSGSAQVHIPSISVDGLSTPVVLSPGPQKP
# In short: as §1
# [3] = biological target: T3, GABPA (Homo sapiens, UniProt Q06546 1-454)
# T3 sequence: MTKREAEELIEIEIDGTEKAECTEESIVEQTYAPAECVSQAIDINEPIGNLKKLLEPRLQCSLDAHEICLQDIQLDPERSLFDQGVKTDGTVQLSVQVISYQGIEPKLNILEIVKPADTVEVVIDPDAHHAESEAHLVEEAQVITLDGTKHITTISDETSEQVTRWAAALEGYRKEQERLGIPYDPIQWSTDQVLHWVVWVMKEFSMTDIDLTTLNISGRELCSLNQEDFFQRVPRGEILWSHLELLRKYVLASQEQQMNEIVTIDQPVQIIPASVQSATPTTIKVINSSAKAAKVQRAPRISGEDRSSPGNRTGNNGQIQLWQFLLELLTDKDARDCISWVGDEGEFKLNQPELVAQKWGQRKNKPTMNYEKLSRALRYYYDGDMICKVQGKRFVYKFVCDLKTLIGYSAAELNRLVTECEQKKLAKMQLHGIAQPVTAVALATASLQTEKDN
# In short: as §1
# [4] = biological target: T4, ERG (Homo sapiens, UniProt P11308 1-479)
# T4 sequence: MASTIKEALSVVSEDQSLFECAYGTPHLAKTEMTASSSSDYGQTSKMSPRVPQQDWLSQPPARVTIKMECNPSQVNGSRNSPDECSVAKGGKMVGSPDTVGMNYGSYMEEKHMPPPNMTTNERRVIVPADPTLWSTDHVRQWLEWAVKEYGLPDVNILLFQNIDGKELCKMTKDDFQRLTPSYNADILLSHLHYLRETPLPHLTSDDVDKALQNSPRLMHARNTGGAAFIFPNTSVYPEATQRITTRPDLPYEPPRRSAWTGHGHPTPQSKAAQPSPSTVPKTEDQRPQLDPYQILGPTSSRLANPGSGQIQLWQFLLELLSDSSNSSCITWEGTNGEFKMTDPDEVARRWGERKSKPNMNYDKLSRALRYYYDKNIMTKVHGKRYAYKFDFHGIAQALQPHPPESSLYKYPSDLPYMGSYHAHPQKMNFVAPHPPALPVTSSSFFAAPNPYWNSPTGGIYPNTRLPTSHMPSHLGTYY
# In short: as §1
# [5] = biological target: ELF1 (Homo sapiens, UniProt P32519 1-619)
# In short: as §1
# [6] = biological target: T5, EHF (Homo sapiens, UniProt Q9NZC4 1-300)
# T5 sequence: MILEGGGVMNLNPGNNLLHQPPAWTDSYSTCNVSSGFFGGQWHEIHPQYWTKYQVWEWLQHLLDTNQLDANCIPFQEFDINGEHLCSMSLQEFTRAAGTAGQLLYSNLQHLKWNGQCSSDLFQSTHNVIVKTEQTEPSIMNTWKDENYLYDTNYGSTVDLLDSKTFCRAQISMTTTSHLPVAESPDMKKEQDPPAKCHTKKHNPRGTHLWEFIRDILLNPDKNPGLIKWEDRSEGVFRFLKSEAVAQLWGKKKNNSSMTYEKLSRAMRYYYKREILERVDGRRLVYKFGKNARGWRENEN
# In short: as §1
# [7] = biological target: SPI1 (Homo sapiens, UniProt P17947 1-270)
# In short: as §1
# [8] = biological target: T6, ELK3 (Homo sapiens, UniProt P41970 1-407)
# T6 sequence: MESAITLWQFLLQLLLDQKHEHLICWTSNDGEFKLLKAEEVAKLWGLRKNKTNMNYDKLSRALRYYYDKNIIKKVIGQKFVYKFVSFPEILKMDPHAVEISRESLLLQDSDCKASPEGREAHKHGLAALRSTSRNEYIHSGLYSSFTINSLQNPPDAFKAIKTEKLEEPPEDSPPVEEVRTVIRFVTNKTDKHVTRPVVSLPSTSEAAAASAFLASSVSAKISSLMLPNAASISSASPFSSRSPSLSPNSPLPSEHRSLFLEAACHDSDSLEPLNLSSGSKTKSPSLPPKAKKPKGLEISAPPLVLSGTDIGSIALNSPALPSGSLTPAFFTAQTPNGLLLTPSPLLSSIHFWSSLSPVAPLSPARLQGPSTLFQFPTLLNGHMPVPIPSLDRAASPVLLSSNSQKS
# In short: as §1
# [9] = biological target: ETV5 (Homo sapiens, UniProt P41161 1-510)
# In short: as §1
# [10] = biological target: T7, SPIC (Homo sapiens, UniProt Q8N5J4 1-248)
# T7 sequence: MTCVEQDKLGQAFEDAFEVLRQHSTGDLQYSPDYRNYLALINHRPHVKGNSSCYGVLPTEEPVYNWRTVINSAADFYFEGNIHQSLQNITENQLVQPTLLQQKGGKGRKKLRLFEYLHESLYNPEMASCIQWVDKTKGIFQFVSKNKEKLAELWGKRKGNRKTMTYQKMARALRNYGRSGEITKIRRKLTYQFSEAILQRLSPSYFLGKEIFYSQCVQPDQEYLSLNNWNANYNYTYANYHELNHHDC
# In short: as §1
# [11] = biological target: ELF4 (Homo sapiens, UniProt Q99607 1-663)
# In short: as §1
# [12] = biological target: T8, ELK4 (Homo sapiens, UniProt P28324-2 1-405)
# T8 sequence: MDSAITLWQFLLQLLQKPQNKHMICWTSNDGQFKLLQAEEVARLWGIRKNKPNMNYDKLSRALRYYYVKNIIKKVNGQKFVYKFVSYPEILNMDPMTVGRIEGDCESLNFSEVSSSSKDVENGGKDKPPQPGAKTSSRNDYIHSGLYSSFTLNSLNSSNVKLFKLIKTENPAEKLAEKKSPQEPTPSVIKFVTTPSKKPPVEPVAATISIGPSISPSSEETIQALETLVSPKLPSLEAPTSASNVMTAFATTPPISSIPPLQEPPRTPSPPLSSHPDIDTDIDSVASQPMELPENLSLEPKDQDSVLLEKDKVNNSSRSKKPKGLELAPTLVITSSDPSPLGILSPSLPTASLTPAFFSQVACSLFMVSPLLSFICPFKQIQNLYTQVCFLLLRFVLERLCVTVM
# In short: as §1
# [13] = biological target: T9, ETV2 (Homo sapiens, UniProt O00321 1-342)
# T9 sequence: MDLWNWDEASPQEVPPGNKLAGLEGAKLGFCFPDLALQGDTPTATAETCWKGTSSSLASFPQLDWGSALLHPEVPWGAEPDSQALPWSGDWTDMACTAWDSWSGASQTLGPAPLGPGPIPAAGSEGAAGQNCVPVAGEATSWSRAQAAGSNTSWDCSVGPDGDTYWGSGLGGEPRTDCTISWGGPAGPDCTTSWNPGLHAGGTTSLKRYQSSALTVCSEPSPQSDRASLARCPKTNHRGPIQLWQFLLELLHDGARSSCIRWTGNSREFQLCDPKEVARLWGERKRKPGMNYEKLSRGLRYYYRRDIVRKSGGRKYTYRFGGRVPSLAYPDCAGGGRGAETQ
# In short: as §1
# [14] = biological target: SPIB (Homo sapiens, UniProt Q01892 1-262)
# In short: as §1
# [15] = biological target: T10, FEV (Homo sapiens, UniProt Q99581 1-238)
# T10 sequence: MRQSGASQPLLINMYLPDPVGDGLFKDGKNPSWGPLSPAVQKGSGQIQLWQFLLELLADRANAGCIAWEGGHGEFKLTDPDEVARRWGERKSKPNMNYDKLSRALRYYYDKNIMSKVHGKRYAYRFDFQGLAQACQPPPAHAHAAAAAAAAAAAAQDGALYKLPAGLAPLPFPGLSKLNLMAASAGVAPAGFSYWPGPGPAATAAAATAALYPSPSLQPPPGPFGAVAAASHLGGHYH
# In short: as §1
# [16] = biological target: ETV1 (Homo sapiens, UniProt P50549 1-477)
# In short: as §1
# ELF1, sequence (P32519 whole entry): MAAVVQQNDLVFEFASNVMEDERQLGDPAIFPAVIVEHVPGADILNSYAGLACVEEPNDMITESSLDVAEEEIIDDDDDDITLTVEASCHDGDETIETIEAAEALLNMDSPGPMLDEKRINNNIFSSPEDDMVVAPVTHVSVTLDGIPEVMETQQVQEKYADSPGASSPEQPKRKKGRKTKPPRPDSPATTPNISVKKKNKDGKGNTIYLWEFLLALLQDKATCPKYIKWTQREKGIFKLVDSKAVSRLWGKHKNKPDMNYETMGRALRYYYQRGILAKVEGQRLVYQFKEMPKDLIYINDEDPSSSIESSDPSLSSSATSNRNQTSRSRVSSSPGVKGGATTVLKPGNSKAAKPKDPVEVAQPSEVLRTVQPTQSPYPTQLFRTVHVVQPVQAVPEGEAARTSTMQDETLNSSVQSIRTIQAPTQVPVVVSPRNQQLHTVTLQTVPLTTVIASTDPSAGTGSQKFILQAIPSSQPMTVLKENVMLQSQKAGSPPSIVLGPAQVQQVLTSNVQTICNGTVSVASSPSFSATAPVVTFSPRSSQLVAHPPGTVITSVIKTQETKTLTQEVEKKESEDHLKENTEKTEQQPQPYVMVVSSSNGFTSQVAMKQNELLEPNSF
# ETV5, sequence (P41161 whole entry): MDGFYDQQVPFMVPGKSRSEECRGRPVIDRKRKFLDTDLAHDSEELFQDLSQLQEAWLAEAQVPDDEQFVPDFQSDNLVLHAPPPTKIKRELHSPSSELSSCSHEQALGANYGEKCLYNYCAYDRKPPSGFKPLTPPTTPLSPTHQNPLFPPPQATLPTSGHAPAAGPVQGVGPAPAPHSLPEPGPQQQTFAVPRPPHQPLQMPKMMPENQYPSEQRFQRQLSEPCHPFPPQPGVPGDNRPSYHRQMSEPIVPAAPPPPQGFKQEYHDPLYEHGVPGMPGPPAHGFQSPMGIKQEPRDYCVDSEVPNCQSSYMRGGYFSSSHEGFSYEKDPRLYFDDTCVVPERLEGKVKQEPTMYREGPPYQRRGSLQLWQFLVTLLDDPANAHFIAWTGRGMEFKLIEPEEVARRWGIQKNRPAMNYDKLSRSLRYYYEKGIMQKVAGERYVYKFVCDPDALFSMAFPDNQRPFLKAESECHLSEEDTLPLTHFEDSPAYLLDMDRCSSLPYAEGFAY
# ELF4, sequence (Q99607 whole entry): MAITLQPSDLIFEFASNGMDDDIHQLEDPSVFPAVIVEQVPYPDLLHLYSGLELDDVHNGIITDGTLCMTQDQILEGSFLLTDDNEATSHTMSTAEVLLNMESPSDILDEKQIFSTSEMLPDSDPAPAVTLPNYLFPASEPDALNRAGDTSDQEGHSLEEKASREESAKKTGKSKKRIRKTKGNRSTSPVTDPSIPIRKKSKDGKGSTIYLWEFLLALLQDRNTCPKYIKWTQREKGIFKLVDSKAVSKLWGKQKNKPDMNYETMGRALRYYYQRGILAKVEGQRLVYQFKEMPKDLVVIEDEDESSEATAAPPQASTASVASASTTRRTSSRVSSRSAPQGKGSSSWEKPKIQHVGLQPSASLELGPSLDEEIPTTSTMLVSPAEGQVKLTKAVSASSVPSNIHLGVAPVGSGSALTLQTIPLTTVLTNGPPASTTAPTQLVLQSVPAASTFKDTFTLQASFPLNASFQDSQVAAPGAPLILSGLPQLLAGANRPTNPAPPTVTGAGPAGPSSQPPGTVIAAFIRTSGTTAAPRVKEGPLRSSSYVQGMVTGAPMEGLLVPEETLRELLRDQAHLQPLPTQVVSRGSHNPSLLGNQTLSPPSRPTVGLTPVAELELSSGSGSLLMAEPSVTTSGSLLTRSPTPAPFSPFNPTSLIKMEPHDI
# SPIB, sequence (Q01892 whole entry): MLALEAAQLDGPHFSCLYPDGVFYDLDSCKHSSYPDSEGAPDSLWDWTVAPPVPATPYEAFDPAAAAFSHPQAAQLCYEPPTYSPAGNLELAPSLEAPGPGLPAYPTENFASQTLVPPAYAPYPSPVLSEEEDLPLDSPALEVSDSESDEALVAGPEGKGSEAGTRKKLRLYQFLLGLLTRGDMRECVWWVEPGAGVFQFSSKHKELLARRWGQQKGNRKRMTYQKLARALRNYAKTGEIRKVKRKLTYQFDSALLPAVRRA
# ETV1, sequence (P50549 whole entry): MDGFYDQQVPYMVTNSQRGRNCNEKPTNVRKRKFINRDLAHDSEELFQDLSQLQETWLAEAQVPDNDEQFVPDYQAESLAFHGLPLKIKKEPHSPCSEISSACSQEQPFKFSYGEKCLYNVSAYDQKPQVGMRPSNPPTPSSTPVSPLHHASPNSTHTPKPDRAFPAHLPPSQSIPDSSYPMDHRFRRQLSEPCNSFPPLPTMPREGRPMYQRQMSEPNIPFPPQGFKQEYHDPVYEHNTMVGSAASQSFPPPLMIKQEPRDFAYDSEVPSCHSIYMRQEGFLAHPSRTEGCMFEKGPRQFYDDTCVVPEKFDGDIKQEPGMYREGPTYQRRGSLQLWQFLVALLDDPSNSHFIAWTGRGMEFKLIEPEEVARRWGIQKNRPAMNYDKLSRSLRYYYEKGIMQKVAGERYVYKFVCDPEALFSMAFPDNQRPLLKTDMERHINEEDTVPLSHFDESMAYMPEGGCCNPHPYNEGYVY
Sequence,binding signal [1],binding signal [2],binding signal [3],binding signal [4],binding signal [5],binding signal [6],binding signal [7],binding signal [8],binding signal [9],binding signal [10],binding signal [11],binding signal [12],binding signal [13],binding signal [14],binding signal [15],binding signal [16]
CATGGG,"1.04 fold enrichment (6-mer frequency, TF over GST control)","1.07 fold enrichment (6-mer frequency, TF over GST control)","1.04 fold enrichment (6-mer frequency, TF over GST control)","1.07 fold enrichment (6-mer frequency, TF over GST control)","1.05 fold enrichment (6-mer frequency, TF over GST control)","1.03 fold enrichment (6-mer frequency, TF over GST control)","1.03 fold enrichment (6-mer frequency, TF over GST control)","1.09 fold enrichment (6-mer frequency, TF over GST control)","1.01 fold enrichment (6-mer frequency, TF over GST control)","1.05 fold enrichment (6-mer frequency, TF over GST control)","1 fold enrichment (6-mer frequency, TF over GST control)","1.02 fold enrichment (6-mer frequency, TF over GST control)","1.04 fold enrichment (6-mer frequency, TF over GST control)",–,–,–
GGTCCC,"1.13 fold enrichment (6-mer frequency, TF over GST control)","1.21 fold enrichment (6-mer frequency, TF over GST control)","1.16 fold enrichment (6-mer frequency, TF over GST control)","1.21 fold enrichment (6-mer frequency, TF over GST control)","1.17 fold enrichment (6-mer frequency, TF over GST control)","1.19 fold enrichment (6-mer frequency, TF over GST control)","1.1 fold enrichment (6-mer frequency, TF over GST control)","1.16 fold enrichment (6-mer frequency, TF over GST control)","1.13 fold enrichment (6-mer frequency, TF over GST control)","1.18 fold enrichment (6-mer frequency, TF over GST control)","1.16 fold enrichment (6-mer frequency, TF over GST control)","1.29 fold enrichment (6-mer frequency, TF over GST control)","1.16 fold enrichment (6-mer frequency, TF over GST control)","1.31 fold enrichment (6-mer frequency, TF over GST control)","1.1 fold enrichment (6-mer frequency, TF over GST control)","1.3 fold enrichment (6-mer frequency, TF over GST control)"
